Results from PubChem BioAssay (NCATS).
Unmarked numbers belong to inactive results. Results filed as inconclusive are left out. Calls of active or inactive are those of the source. Unless noted, calls come from the whole dose curve; as a rule, active = well fitted curve in either direction with a large enough effect (not every such curve was filed as active); inconclusive = small, poorly fitted or top-dose-only effect, or another doubt; inactive = flat fitted curve, though single readings scatter.

Experiments:
[1] = target: Lysosomal acid glucosylceramidase (Homo sapiens) (UniProt P04062); assay: Glucocerebrosidase-p2 (AID 348; in the data active = potency below about 10 µM; note: potency is the fitted concentration of half-maximal effect); settings: purified GBA, blue fluorogenic substrate, 40 min
Outline: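 Normal human glucocerebrosidase (0.2 nM) with blue fluorogenic substrate (80 uM final) in citrate/phosphate pH 5.9 with 10mM sodium taurocholate, 0.01% tween-20; 40 min RT, NaOH/glycine stop; fluorescence Ex 365/Em 440; AC50 from a titration from 0.6 nM upwards.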

[2] = AP1 Signaling Pathway (AID 357); settings: ME-180 AP-1-bla reporter, EGF-induced, beta-lactamase ratio, 5 h; at 7.69 µM (top of the series) unless noted;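 note: ME-180 reporter cells stimulated with EGF at its EC50 level; % is set by controls: 0 for no effect and ±100 for the full control effect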
Outline: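 First, ME-180 AP-1-bla cells were cultured overnight at 37 °C in low-serum Opti-MEM. Next, titrated compounds with EC50 EGF were incubated 5 hours. Finally, CCF4 was added for 2.5 hours and the 460/530 nm ratio recorded.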

[3] = target: Cytochrome P450 1A2 (Homo sapiens) (UniProt P05177); assay: p450-cyp1a2 (AID 410; calls by dose curve; note: potency is the fitted concentration of half-maximal effect;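 for activity change, negative = inhibition: -100% = full effect of reference inhibitor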); settings: recombinant CYP1A2, luciferin-ME demethylation, luminescence; series mostly up to 11.4 µM
Outline: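 O-Demethylation of luciferin 6' methyl ether by human CYP1A2 is monitored as luciferase luminescence. Substrate sits at Km (100uM); enzyme is 20nM. Values are scaled to 57 uM furafylline as maximal inhibition.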

[4] = NFAT Signaling Pathway (AID 444); settings: Jurkat NFAT-bla M1, carbachol, beta-lactamase ratio, 5 h; at 7.69 µM (top of the series) unless noted;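 note: carbachol stimulus at about its EC50 of 1 µM final; % is set by controls: 0 for no effect and ±100 for the full control effect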
Outline: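 Jurkat cells carrying an NFAT-driven β-lactamase reporter and co-transfected muscarinic M1 receptor were treated with compound plus carbachol (1 uM final, an EC50 level) for 5 h at 37 °C. CCF4 loading followed for 1 h at RT; 460/530 nm ratio gave %activity.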

[5] = Stat Signaling Pathway (AID 446); settings: ME-180 SIE beta-lactamase reporter, IL-6 stimulated, 5 h; at 7.69 µM (top of the series) unless noted;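 note: ME-180 cervical cancer cells given 40 pM IL-6 alongside compound; SIE-controlled beta-lactamase reporter measured as 460/530 nm FRET emission ratio; % is set by controls: 0 for no effect and ±100 for the full control effect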
Outline: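 Compound effects on IL-6-induced STAT reporter activity were measured in ME-180 cells. After overnight culture, cells were co-treated with 40 pM IL-6 for 5 hrs before beta-lactamase substrate loading at room temperature.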

[6] = target: Glucocorticoid receptor (Homo sapiens) (UniProt P04150); assay: GR-GFP Redistribution (AID 450;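 active = compounds whose dose series gives a full or clear partial fitted curve of increased nuclear translocation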; note: potency is the fitted concentration of half-maximal effect); settings: U2OS GR-GFP nuclear translocation, laser cytometry, 2 h
[7] = target: Glucocorticoid receptor (Homo sapiens) (UniProt P04150); assay: GR-EFC Redistribution (AID 451; calls by dose curve; note: potency is the fitted concentration of half-maximal effect); settings: CHO-K1 GR-EFC translocation, beta-gal luminescence, 2 h
Outline: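 CHO-K1 cells stably expressing nuclear-localized β-gal enzyme acceptor and GR fused C-terminally to the enzyme donor fragment; ligand-driven nuclear translocation restores β-gal by complementation. Compounds titrated up to 46 uM final, 2 h at 37 °C; luminescence read.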

[8] = target: Mitogen-activated protein kinase 10 (Mus musculus) (UniProt Q61831); assay: JNK3 AlphaScreen Assay (AID 530); settings: JNK3 lysate, c-Jun phosphorylation; series mostly up to 11.4 µM;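 note: kinase came from lysate of stimulated human HepG2 cells; signal reports phosphorylation of biotinylated GST-cJun 1-79 at Ser73 with 10 µM ATP; % is set by controls: 0 for no effect and ±100 for the full control effect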
Outline: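 Phosphorylation of biotinylated GST-cJun(1-79) at Ser73 is measured by AlphaScreen proximity luminescence. Enzyme is JNK3 in HepG2 lysates activated with interleukin-1beta and tumor necrosis factor alpha; ATP is 10 uM final.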

[9] = target: 3',5'-cyclic-AMP phosphodiesterase 4B (Homo sapiens) (UniProt Q07343); assay: qHTS Assay for Inhibitors of PDE-IV (AID 607; active = well fitted activation curve with a large enough effect in the main read-out, with a control signal flat, not every such curve was filed as active; note: % of control where 0% means no effect); settings: HEK293 ACTOne CNG channel cells, membrane potential fluorescence; series mostly up to 22.9 µM
Outline: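 ACTOne HEK293 cells carry a modified cAMP-gated CNG channel and express endogenous PDE4; plated 1000 cells/well, compounds up to 22.9 uM final. Membrane-potential dye fluorescence (ex 535/em 590) was read; parental cells received 10 uM forskolin + 100 uM RO 20-1724.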

[10] = qHTS Assay for Identification of Small Molecule Agonists for Hypoxia Response Element Signaling Pathway (AID 914; active = well fitted activation curve with a large enough effect in the signal ratio, with a control signal flat, not every such curve was filed as active; the % refers to the signal ratio; note: % of control where 0% means no effect); settings: ME-180 (cervical carcinoma) HRE-bla reporter, beta-lactamase ratio, CoCl2, 17 h; activation: stronger effect = higher value
Outline: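 HRE-bla ME-180 assay for agonist-like enhancement of an EC50 CoCl2 stimulus: 17 h at 37 degrees Celsius, CCF4 for 2.5 h, ratiometric 460/530 nm signal converted to %Activity and fitted to AC50.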

[11] = target: Cytochrome P450 2C19 (Homo sapiens) (UniProt P33261); assay: qHTS Assay for Inhibitors and Substrates of Cytochrome P450 2C19 (AID 899; active = well fitted inhibition curve with a large enough effect; note: nearly all actives have a fitted effect of over 60% in size; note: potency is the fitted concentration of half-maximal effect); settings: recombinant CYP2C19, luciferin-H EGE luminescence; series mostly up to 11.4 µM
Outline: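 Human CYP2C19 (5nM) with Luciferin-H EGE at 10uM (its KM) in 50mM KPO4 was preincubated with compound for 10 min at 37C. NADPH regeneration started a 60 min 37C reaction. Luciferin was read by luminescence, normalized to 57uM ketoconazole.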

Cytochrome P450 2C19 (Homo sapiens), sequence (P33261 whole entry, looked up): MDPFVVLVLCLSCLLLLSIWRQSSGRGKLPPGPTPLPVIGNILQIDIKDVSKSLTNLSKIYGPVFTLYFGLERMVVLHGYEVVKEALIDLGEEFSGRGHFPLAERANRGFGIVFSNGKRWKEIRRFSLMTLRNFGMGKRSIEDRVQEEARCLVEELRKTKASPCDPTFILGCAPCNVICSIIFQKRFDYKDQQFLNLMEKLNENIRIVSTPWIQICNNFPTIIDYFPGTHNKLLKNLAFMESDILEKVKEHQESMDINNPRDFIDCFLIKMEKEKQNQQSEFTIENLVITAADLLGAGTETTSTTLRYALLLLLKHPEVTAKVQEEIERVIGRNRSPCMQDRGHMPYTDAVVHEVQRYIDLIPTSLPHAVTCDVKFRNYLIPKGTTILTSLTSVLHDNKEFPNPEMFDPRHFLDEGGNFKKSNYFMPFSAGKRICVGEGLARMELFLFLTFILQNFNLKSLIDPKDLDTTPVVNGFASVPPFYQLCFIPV
3',5'-cyclic-AMP phosphodiesterase 4B (Homo sapiens), sequence (Q07343 whole entry, looked up): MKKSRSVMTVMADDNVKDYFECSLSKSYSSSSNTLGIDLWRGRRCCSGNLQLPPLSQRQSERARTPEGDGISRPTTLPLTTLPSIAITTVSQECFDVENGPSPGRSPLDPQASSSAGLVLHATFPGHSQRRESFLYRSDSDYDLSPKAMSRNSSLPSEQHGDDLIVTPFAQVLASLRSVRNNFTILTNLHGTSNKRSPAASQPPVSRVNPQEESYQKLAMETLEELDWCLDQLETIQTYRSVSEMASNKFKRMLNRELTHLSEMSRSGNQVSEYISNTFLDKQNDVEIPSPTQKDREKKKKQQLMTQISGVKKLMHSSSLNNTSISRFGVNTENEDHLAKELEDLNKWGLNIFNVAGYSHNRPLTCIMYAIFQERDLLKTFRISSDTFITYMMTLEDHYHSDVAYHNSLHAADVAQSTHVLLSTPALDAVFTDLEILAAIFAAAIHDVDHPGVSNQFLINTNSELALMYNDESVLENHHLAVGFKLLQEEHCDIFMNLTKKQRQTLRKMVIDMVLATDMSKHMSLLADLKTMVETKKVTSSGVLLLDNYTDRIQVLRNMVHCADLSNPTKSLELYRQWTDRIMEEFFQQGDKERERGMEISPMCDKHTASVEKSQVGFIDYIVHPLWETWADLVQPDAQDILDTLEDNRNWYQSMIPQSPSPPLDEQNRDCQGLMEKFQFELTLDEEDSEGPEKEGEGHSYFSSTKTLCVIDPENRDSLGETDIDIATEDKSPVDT
Lysosomal acid glucosylceramidase (Homo sapiens), sequence (P04062 whole entry, looked up): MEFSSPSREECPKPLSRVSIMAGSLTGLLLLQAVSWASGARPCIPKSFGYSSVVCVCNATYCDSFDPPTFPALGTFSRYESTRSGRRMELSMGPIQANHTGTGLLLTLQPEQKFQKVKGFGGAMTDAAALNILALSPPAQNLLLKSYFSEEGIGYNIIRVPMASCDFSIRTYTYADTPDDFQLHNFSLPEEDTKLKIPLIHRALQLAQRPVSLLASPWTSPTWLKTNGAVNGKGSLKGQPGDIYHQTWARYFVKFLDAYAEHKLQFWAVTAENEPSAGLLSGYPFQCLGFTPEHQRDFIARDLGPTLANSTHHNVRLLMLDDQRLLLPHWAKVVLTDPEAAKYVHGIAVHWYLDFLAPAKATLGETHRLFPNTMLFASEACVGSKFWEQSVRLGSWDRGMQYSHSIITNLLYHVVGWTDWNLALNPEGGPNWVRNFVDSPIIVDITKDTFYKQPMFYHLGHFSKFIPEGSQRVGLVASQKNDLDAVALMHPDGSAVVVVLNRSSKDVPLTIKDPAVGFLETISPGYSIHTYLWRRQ
Cytochrome P450 1A2 (Homo sapiens), sequence (P05177 whole entry, looked up): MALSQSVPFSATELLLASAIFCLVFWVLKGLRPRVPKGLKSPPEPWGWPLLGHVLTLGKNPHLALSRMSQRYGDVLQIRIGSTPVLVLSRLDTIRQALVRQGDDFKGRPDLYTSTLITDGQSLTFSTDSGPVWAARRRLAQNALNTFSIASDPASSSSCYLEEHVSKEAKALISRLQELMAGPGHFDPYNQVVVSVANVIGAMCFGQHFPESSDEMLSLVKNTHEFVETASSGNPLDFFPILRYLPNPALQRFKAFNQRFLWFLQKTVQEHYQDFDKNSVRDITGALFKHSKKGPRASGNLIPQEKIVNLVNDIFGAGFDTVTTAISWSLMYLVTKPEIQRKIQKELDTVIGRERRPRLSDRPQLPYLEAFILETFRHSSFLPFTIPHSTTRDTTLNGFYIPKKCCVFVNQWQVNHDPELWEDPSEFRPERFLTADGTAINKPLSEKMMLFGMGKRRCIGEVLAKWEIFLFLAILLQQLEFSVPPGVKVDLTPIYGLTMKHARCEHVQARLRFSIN
Glucocorticoid receptor (Homo sapiens), sequence (P04150 whole entry, looked up, the tested form may be a part): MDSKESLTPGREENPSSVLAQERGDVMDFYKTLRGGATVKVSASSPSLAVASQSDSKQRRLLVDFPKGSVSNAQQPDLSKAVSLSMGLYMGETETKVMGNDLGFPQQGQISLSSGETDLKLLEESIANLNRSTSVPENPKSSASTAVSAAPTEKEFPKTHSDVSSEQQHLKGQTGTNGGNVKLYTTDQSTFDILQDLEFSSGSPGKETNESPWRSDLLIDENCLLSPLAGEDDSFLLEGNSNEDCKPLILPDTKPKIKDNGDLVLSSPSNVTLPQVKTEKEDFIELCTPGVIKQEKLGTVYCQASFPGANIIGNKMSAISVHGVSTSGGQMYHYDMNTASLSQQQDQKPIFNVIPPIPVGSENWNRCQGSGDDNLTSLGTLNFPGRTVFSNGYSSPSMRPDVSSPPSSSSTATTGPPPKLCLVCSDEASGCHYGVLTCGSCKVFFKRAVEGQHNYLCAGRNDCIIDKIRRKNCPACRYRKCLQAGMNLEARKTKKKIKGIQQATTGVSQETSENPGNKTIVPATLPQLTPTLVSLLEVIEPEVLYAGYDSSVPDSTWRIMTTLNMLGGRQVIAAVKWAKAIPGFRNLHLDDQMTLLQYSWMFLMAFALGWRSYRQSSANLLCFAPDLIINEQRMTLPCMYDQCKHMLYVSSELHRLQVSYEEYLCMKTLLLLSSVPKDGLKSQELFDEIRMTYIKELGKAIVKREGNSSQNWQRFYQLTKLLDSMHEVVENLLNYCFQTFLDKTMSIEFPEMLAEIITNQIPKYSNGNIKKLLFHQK

Compound | Potency [1] [µM] | activity change, negative = inhibition [2] [%] | activity change, negative = inhibition [3] | activity change, negative = inhibition [4] [%] | activity, negative = inhibition [5] [%] | Potency [6] [µM] | Potency [7] [µM] | Potency [8] | Potency [9] | activation [10] [%] | Potency [3] | Potency [11]
O=S(=O)(O)CCCc1cccc2ccccc12 | > 11.4 | 3.46 | -16.7% [at 2.29 µM] | 3.52 | 1.1 | > 46 | > 9.22 | inactive | inactive | -2.01 | – | –
COc1ccc2nc(NCN3C(=O)c4ccccc4C3=O)sc2c1 | > 11.4 | 2.48 | – | -16 | 10.9 | > 46 | > 9.22 | inactive | inactive | – | 3.98 µM (active) | 2.51 µM (active)
CC(C)(C)COS(=O)OCC(C)(C)C | > 11.4 | -7.58 | – | 3.4 | 13.1 | > 46 | > 9.22 | inactive | inactive | – | inactive | inactive
O=C(O)C/C(=C\c1ccco1)C(=O)O | > 11.4 | 8.65 | -11.8% [at 2.29 µM] | 9.1 | 7.2 | > 46 | > 9.22 | inactive | inactive | – | – | inactive
Cc1cc(CN2CCCCC2)c(O)c(CN2CCCCC2)c1 | > 11.4 | 25.8 | -18.8% [at 2.29 µM] | -21.4 | -1.32 | > 46 | > 9.22 | inactive | inactive | 2.92 | – | –
COc1ccc(NC(=S)Nc2ccccc2)cc1 | > 11.4 | 0.508 | – | 6.45 | 10.3 | > 46 | > 9.22 | inactive | inactive | 8.18 | 1.26 µM (active) | 2 µM (active)
S=c1c2[nH]cnc2ncn1CCSc1ncnc2nc[nH]c12 | > 11.4 | -5.47 | – | 23.1 | 7.7 | > 46 | > 9.22 | inactive | inactive | – | inactive | inactive
Cn1c(=O)c2c(nc(C(=N)SCC(=O)O)n2C)n(C)c1=O | > 11.4 | -5.29 | – | 4.58 | -6.13 | > 46 | > 9.22 | inactive | inactive | – | 1.26 µM (active) | inactive
N=C(N)SCCCN | > 11.4 | 2.32 | – | 3.8 | 5.52 | > 46 | > 9.22 | inactive | inactive | – | 6.31 µM (active) | inactive
COc1ccc2cc(C(=O)CCC(=O)O)ccc2c1 | > 11.4 | 1.75 | – | 19.6 | 6.44 | > 46 | > 9.22 | inactive | inactive | – | 0.794 µM (active) | 2 µM (active)
O=C(O)C1CC2(C1)CC(C(=O)O)C2 (stereo unspecified) | > 11.4 | 1.62 | -6.3% [at 2.29 µM] | 10.7 | 12.7 | > 46 | > 9.22 | inactive | inactive | – | – | inactive
N=c1ccn2c(n1)O[C@H]1[C@@H](OP(=O)(O)O)[C@H](CO)O[C@H]12 | > 11.4 | 1.47 | -3.1% [at 2.29 µM] | 19.9 | -1.19 | > 46 | > 9.22 | inactive | inactive | – | – | inactive
Cc1ccc(S(=O)(=O)Oc2cc(S(=O)(=O)O)cc3cc(S(=O)(=O)O)cc(N)c23)cc1 | > 11.4 | 8.2 | – | 1.61 | 11.7 | > 46 | > 9.22 | inactive | inactive | -7.4 | 2 µM (active) | –
Cc1cn(CC[C@H](N)C(=O)O)c(=O)[nH]c1=O | > 11.4 | 0.888 | – | -6.68 | 16.3 | > 46 | > 9.22 | inactive | inactive | – | inactive | inactive
